This note sets out measurements from PubChem BioAssay (NCATS).

SMILES strings stand for the structures. Records with an inconclusive call do not appear. Activity calls are given as the source filed them. Calls follow the shape of the dose curve; as a rule, active = well fitted curve in the direction sought with a large enough effect; inconclusive = small, poorly fitted or top-dose-only effect, or another doubt; inactive = no such curve, though single readings can be large; an effect the other way counts as inactive or inconclusive.
% is scaled to controls: 0 for no effect and ±100 for the full control effect.

Sequence of Calcium and integrin-binding protein 1 (Homo sapiens) (Q99828 whole entry, looked up): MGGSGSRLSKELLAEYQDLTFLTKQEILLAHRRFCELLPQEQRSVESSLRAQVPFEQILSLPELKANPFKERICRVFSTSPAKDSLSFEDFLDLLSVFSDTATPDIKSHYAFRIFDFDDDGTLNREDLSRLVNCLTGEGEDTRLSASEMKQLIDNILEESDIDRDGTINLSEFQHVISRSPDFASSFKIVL

The target of the first test is Calcium and integrin-binding protein 1 (Homo sapiens) (UniProt Q99828). Put plainly: Primary qHTS for Identification of Calcium Integrin Binding Protein 1 (CIB1) Competitor (AID 1508620). Also: potency is read from the fitted curve at half-maximal effect.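 As to activity change, negative = inhibition: GST tagged CIB1 binding a fluorescein labelled alphaIIb integrin peptide tracer; top concentration of the series differs between compounds.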 Particulars: CIB1-GST / FITC-alphaIIb peptide fluorescence polarization; series mostly up to 114 µM; activity change, negative = inhibition: at the top concentration. The method, boiled down:
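Fluorescence polarization competition: GST-tagged CIB1 (1 uM final) preincubated with compound 15 min at room temperature, then FITC-labelled alphaIIb peptide (100 nM final) added. After 15 min at room temperature, polarization read at Ex 480/Em 540.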
For `COP(=S)(OC)Oc1cc(Cl)c(Cl)cc1Cl`, the “activity change, negative = inhibition” value was -6.97% (inactive).

On to `Nc1ccc([As](=O)(O)O)cc1`, for which the “activity change, negative = inhibition” value was -0.705% (inactive).

As for `CCN(CCO)CCn1c(Cc2ccccc2)nc2c1c(=O)n(C)c(=O)n2C`, the “activity change, negative = inhibition” value was -1.57% (inactive).

With `CNC(C)(C)Cc1ccccc1`, the “activity change, negative = inhibition” value is -3.47% (inactive).

As to `C[C@]12CC[C@H]3[C@@H](CCC4=CC(=O)CC[C@@H]43)[C@@H]1CC[C@@H]2OC(=O)CCc1ccco1`, the “activity change, negative = inhibition” value was 2.27% (inactive).

With `C[C@]12CCC(=O)C=C1CC[C@@H]1[C@@H]2CC[C@@]2(C)[C@H]1CC[C@]2(C)O`, the “activity change, negative = inhibition” value was 5.26% (inactive).

For `CC(C)NC(C)C`, the “activity change, negative = inhibition” value was 7.29% (inactive).

Take `CC(C)C[C@H](CN)CC(=O)O`: the “activity change, negative = inhibition” value was -1.09% [at 57.7 µM] (inactive).

On to `CC(C)(C)NCC(O)c1cc(Cl)c(N)c(C(F)(F)F)c1` (configuration not stated), for which the “activity change, negative = inhibition” value is 0.693% (inactive).

On to `C[C@](O)(CS(=O)(=O)c1ccc(F)cc1)C(=O)Nc1ccc(C#N)c(C(F)(F)F)c1`, for which the “activity change, negative = inhibition” value is -0.624% [at 57.7 µM] (inactive).

In the case of `Nc1ccccc1`, the “activity change, negative = inhibition” value is 4.82% (inactive).

`C[C@]12CC[C@H]3[C@@H](CCC4=CC(=O)CC[C@@H]43)[C@@H]1CC[C@@H]2OC(=O)CCC1CCCCC1`: the “activity change, negative = inhibition” value is -4.61% (inactive).

With `C[C@]12CCC(=O)C=C1CC[C@@H]1[C@@H]2CC[C@]2(C)C(=O)CC[C@@H]12`, the “activity change, negative = inhibition” value was 3.16% (inactive).

In the case of `CNCC(=O)c1ccc(O)c(O)c1`, the “activity change, negative = inhibition” value is -22.4% (inactive).

Regarding `COC(=O)C(Cl)C(=O)OC`, the “activity change, negative = inhibition” value was -3.19% (inactive).

`NNc1ccccc1`: the “activity change, negative = inhibition” value is 2.52% (inactive).

For the compound `c1ccc2c(c1)sc1ccccc12`, the “activity change, negative = inhibition” value was 0.596% (inactive).

Consider `COC1CC(=C(c2cccs2)c2cccs2)C[N+](C)(C)C1` (configuration not stated), for which the “activity change, negative = inhibition” value is 1.9% (inactive).

On to `CCC1(c2ccccc2)C(=O)N(COC)C(=O)N(COC)C1=O`, for which the “activity change, negative = inhibition” value was 1.57% (inactive).

`C[C@]12CCC(=O)C=C1CC[C@@H]1[C@H]3CC[C@](C)(O)[C@@]3(C)CC[C@@H]12`: the “activity change, negative = inhibition” value is 7.29% [at 228 µM] (inactive).

Turning to `CCN(CC)CCc1c[nH]c2ccccc12`, the “activity change, negative = inhibition” value was 7.01% [at 384 µM] (inactive).

With `Nc1nc(N)nc(NC2CC2)n1`, the “activity change, negative = inhibition” value is 2.88% (inactive).

With `CC(C)c1c(CN(C)C(C)Cc2ccccc2)n(C)n(-c2ccccc2)c1=O` (configuration not stated), the “activity change, negative = inhibition” value is -2.68% (inactive).

Take `CCN(CC)C(=O)[C@@H]1C=C2c3cccc4[nH]cc(c34)C[C@H]2N(C)C1`: the Potency is 63.1 µM (active).

In the case of `CN1C(=O)NC(=O)C(C)(C2=CCCCC2)C1=O` (configuration not stated), the “activity change, negative = inhibition” value was -3.58% (inactive).

On to `COc1cccc([C@@]2(O)CCCC[C@@H]2CN(C)C)c1`, for which the “activity change, negative = inhibition” value was 0.818% (inactive).

As for `C=CCN1C[C@H](C)N([C@H](c2ccc(C(=O)N(CC)CC)cc2)c2cccc(OC)c2)C[C@H]1C`, the Potency result is “inactive”.

As to `O=C1CN=C(c2ccccc2)c2cc([N+](=O)[O-])ccc2N1`, the “activity change, negative = inhibition” value was 0.521% (inactive).

With `CC(C)=CC1C(C(=O)OCN2C(=O)C3=C(CCCC3)C2=O)C1(C)C` (configuration not stated), the “activity change, negative = inhibition” value was -3.73% (inactive).

For the compound `CCC(CC)(CNC(=O)CCCO)c1cccc(OC)c1`, the “activity change, negative = inhibition” value was 1.09% (inactive).

Turning to `COc1ccc2c3c1O[C@H]1[C@H](O)CC[C@H]4[C@@H](C2)N(C)CC[C@@]341`, the “activity change, negative = inhibition” value is 6.75% [at 228 µM] (inactive).

Test system in the next test: not listed separately
The experiment in a line: Primary qHTS for small molecule stabilizers of the endoplasmic reticulum resident proteome: Secreted ER Calcium Modulated Protein (SERCaMP) assay (AID 1508630). Particulars: SH-SY5Y GLuc-SERCaMP (Gaussia luciferase released on ER calcium loss) secretion, thapsigargin, luminescence; series mostly up to 38.4 µM; activity change, negative = inhibition: at the top concentration. In outline:
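The SH-SY5Y reporter protocol was run at 3 concentrations up to 38.3 uM (primary) or 11 concentrations (follow-up): 16 h compound, 100 nM thapsigargin for 4 h, then extracellular luciferase luminescence.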
For `COP(=S)(OC)Oc1cc(Cl)c(Cl)cc1Cl`, the “activity change, negative = inhibition” value was -6.97% (inactive).

Turning to `CCN(CCO)CCn1c(Cc2ccccc2)nc2c1c(=O)n(C)c(=O)n2C`, the “activity change, negative = inhibition” value is 3.41% (inactive).

As for `CNC(C)(C)Cc1ccccc1`, the “activity change, negative = inhibition” value is -25.7% (inactive).

Regarding `C[C@]12CC[C@H]3[C@@H](CCC4=CC(=O)CC[C@@H]43)[C@@H]1CC[C@@H]2OC(=O)CCc1ccco1`, the “activity change, negative = inhibition” value was 4.45% (inactive).

As to `C[C@]12CCC(=O)C=C1CC[C@@H]1[C@@H]2CC[C@@]2(C)[C@H]1CC[C@]2(C)O`, the “activity change, negative = inhibition” value was -2.46% (inactive).

As for `CC(C)(C)NCC(O)c1cc(Cl)c(N)c(C(F)(F)F)c1` (configuration not stated), the “activity change, negative = inhibition” value is 10.7% (inactive).

Turning to `COP(=S)(OC)SCN1C(=O)c2ccccc2C1=O`, the “activity change, negative = inhibition” value is -22.6% (inactive).

Take `C[C@](O)(CS(=O)(=O)c1ccc(F)cc1)C(=O)Nc1ccc(C#N)c(C(F)(F)F)c1`: the “activity change, negative = inhibition” value is 166% (inactive).

For `Nc1ccccc1`, the “activity change, negative = inhibition” value was -26% (inactive).

Consider `C[C@]12CC[C@H]3[C@@H](CCC4=CC(=O)CC[C@@H]43)[C@@H]1CC[C@@H]2OC(=O)CCC1CCCCC1`, for which the “activity change, negative = inhibition” value is -15.5% (inactive).

Consider `C[C@]12CCC(=O)C=C1CC[C@@H]1[C@@H]2CC[C@]2(C)C(=O)CC[C@@H]12`, for which the Potency entry is “inactive”.

For the compound `COC(=O)C(Cl)C(=O)OC`, the “activity change, negative = inhibition” value was -1.05% (inactive).

Turning to `c1ccc2c(c1)sc1ccccc12`, the “activity change, negative = inhibition” value is -7.7% (inactive).

Consider `COC1CC(=C(c2cccs2)c2cccs2)C[N+](C)(C)C1` (configuration not stated), for which the “activity change, negative = inhibition” value was -18.7% (inactive).

With `CCC1(c2ccccc2)C(=O)N(COC)C(=O)N(COC)C1=O`, the “activity change, negative = inhibition” value was -15.8% (inactive).

As for `C[C@]12CCC(=O)C=C1CC[C@@H]1[C@H]3CC[C@](C)(O)[C@@]3(C)CC[C@@H]12`, the “activity change, negative = inhibition” value is -13.8% [at 76.3 µM] (inactive).

For the compound `CCN(CC)CCc1c[nH]c2ccccc12`, the “activity change, negative = inhibition” value was 1.15% [at 137 µM] (inactive).

Consider `Nc1nc(N)nc(NC2CC2)n1`, for which the “activity change, negative = inhibition” value is 2.89% (inactive).

Take `CC(C)c1c(CN(C)C(C)Cc2ccccc2)n(C)n(-c2ccccc2)c1=O` (configuration not stated): the “activity change, negative = inhibition” value was 1.58% (inactive).

For the compound `CCN(CC)C(=O)[C@@H]1C=C2c3cccc4[nH]cc(c34)C[C@H]2N(C)C1`, the “activity change, negative = inhibition” value is -26.1% [at 137 µM] (inactive).

Regarding `CN1C(=O)NC(=O)C(C)(C2=CCCCC2)C1=O` (configuration not stated), the “activity change, negative = inhibition” value is -20.1% (inactive).

Regarding `COc1cccc([C@@]2(O)CCCC[C@@H]2CN(C)C)c1`, the “activity change, negative = inhibition” value is -17.9% (inactive).

Turning to `C=CCN1C[C@H](C)N([C@H](c2ccc(C(=O)N(CC)CC)cc2)c2cccc(OC)c2)C[C@H]1C`, the Potency entry was “inactive”.

`O=C1CN=C(c2ccccc2)c2cc([N+](=O)[O-])ccc2N1`: the “activity change, negative = inhibition” value is 3.74% (inactive).

For the compound `CC(C)=CC1C(C(=O)OCN2C(=O)C3=C(CCCC3)C2=O)C1(C)C` (configuration not stated), the “activity change, negative = inhibition” value was 45.4% (inactive).

On to `CCC(CC)(CNC(=O)CCCO)c1cccc(OC)c1`, for which the “activity change, negative = inhibition” value is -7.29% (inactive).
